# Laboratory results published in article PMC7862700, “An all-to-all approach to the identification of sequence-specific readers for epigenetic DNA modifications on cytosine”.
# Legend:
# Test in all cases: DAPPL (digital affinity profiling via proximity ligation, sequencing); 10 mM Tris-HCl pH 7.5, 50 mM NaCl, 1 mM DTT, 4% glycerol, room temperature, 30 min; GST-TFs on glutathione beads, 16-mer random dsDNA library, 0.1% formaldehyde crosslink after washing; high values mean tight binding
# Conditions in all cases: protein: recombinant; tags: N-terminal GST; dsDNA, one strand shown
# FLI1 = target: T1, FLI1 (Homo sapiens, UniProt Q01543 1-452)
# T1 sequence: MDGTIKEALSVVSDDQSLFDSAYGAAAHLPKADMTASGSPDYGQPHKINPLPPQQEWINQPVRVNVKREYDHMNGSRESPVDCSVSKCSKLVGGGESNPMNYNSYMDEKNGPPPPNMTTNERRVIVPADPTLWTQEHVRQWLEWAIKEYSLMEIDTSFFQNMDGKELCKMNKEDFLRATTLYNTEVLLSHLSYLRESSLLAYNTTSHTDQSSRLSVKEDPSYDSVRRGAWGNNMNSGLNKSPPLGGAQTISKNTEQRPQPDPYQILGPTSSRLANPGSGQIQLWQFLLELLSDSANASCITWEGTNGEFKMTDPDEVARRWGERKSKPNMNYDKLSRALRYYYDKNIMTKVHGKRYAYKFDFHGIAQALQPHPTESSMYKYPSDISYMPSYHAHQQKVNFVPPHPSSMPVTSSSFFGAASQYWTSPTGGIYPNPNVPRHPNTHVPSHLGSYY
# Method in brief: (§1)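 Binding signal is defined as a hexamer's read frequency for one factor over its frequency for the tag-only sample. To obtain reads, GST-fused human transcription factors were expressed in yeast, captured on glutathione beads, barcoded with DNA and pooled with that sample. Pools met 200 nmole of a 16-mer random double-stranded DNA library in Tris/NaCl/DTT/glycerol buffer for 30 min at room temperature before washing, 0.1% formaldehyde crosslinking, proximity ligation (BsaI/T4 ligase, 1 h, 37 °C), PCR and Illumina NextSeq500 sequencing.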
# EHF = target: T2, EHF (Homo sapiens, UniProt Q9NZC4 1-300)
# T2 sequence: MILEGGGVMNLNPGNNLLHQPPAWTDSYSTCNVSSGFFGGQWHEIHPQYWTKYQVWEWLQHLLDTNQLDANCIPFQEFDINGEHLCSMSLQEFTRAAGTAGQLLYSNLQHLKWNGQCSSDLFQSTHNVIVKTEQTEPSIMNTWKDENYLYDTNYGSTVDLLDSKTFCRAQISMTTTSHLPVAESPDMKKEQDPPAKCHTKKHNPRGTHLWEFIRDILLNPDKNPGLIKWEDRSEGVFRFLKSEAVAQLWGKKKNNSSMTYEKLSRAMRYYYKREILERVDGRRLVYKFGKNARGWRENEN
# Method in brief: as §1
# SPIB = SPIB (Homo sapiens, UniProt Q01892 1-262)
# Chain of SPIB (Q01892 whole entry): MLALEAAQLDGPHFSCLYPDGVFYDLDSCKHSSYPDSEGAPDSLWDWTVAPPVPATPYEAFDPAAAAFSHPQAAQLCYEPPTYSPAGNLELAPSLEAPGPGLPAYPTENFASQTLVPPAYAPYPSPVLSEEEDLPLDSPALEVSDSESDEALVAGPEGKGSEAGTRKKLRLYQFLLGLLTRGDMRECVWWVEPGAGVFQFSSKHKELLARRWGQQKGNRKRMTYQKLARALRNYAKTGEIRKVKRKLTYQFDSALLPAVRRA
# Method in brief: as §1
# ETV2 = target: T3, ETV2 (Homo sapiens, UniProt O00321 1-342)
# T3 sequence: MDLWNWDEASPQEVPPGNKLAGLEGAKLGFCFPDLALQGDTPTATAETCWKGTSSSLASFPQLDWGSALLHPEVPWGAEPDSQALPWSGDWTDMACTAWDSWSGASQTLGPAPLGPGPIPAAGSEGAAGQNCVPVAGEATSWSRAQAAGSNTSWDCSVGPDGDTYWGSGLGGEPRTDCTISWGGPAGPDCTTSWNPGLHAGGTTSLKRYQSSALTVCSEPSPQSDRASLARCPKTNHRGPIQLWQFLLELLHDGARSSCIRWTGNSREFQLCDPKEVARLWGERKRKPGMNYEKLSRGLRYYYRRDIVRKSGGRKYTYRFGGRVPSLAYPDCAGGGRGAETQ
# Method in brief: as §1
# ETV7 = target: T4, ETV7 (Homo sapiens, UniProt Q9Y603 1-341)
# T4 sequence: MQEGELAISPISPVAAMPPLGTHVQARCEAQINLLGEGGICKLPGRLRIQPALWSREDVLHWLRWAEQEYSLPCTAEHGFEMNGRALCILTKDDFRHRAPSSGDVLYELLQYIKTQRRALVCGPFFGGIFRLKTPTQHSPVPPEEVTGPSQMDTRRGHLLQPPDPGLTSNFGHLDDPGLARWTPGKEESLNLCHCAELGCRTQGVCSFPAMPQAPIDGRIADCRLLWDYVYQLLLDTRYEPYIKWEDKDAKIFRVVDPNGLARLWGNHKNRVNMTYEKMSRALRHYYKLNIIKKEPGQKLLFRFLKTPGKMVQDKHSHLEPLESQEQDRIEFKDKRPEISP
# Method in brief: as §1
# ETV3 = target: T5, ETV3 (Homo sapiens, UniProt P41162-2 1-143)
# T5 sequence: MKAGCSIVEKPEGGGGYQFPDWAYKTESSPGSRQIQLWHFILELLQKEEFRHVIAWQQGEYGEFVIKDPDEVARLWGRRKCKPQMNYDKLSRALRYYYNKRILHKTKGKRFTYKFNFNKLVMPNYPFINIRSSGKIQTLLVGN
# Method in brief: as §1
# ETV6 = ETV6 (Homo sapiens, UniProt P41212 1-452)
# Chain of ETV6 (P41212 whole entry): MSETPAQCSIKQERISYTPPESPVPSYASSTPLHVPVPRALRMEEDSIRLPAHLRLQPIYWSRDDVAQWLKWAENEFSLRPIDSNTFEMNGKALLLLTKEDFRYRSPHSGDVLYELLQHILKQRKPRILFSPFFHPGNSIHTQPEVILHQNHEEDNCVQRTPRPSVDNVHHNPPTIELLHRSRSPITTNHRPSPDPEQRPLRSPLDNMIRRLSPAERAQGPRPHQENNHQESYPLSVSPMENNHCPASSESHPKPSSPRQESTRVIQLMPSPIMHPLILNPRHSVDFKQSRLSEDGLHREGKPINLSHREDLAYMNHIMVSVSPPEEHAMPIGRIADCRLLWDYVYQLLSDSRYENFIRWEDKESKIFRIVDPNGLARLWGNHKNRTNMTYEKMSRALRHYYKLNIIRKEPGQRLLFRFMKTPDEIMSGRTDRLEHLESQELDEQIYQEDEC
# Method in brief: as §1
# GABPA = target: T6, GABPA (Homo sapiens, UniProt Q06546 1-454)
# T6 sequence: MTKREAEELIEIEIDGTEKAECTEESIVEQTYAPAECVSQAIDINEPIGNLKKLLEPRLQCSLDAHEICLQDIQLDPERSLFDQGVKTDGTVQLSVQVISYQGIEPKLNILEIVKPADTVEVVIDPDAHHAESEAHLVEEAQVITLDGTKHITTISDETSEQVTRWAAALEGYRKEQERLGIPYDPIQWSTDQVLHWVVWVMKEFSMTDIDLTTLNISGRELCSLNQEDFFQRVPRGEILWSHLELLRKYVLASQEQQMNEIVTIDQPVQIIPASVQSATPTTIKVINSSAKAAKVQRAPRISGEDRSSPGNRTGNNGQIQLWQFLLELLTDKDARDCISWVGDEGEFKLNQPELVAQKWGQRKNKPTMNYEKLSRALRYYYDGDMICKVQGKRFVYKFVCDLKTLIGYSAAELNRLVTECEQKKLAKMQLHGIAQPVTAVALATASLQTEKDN
# Method in brief: as §1
# ELF1 = ELF1 (Homo sapiens, UniProt P32519 1-619)
# Chain of ELF1 (P32519 whole entry): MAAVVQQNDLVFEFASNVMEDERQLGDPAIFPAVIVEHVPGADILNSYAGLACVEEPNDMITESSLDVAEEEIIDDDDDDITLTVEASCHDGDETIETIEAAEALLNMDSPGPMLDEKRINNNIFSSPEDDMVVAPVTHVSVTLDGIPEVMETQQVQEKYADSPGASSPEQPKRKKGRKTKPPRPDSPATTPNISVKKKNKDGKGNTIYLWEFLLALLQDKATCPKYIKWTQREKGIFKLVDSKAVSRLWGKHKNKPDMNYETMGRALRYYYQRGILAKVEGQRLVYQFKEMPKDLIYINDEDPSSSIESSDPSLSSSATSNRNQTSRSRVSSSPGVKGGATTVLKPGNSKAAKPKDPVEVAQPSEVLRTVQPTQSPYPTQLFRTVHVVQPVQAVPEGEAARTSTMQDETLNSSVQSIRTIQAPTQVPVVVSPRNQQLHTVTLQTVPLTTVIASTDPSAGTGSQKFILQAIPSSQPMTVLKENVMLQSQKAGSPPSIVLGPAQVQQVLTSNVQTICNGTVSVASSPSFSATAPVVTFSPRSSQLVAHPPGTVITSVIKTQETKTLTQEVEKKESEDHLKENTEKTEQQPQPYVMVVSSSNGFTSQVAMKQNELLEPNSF
# Method in brief: as §1
# ELK3 = target: T7, ELK3 (Homo sapiens, UniProt P41970 1-407)
# T7 sequence: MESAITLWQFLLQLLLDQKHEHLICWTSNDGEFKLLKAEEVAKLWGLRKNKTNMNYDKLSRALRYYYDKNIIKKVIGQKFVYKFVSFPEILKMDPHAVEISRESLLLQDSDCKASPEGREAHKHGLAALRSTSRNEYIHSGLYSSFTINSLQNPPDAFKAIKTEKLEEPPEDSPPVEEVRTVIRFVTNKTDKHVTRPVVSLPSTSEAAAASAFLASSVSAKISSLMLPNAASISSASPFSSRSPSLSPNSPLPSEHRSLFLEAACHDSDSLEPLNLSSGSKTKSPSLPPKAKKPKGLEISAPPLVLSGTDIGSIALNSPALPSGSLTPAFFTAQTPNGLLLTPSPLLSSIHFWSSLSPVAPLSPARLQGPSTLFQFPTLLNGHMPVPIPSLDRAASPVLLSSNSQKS
# Method in brief: as §1
# ERF = target: T8, ERF (Homo sapiens, UniProt P50548 1-548)
# T8 sequence: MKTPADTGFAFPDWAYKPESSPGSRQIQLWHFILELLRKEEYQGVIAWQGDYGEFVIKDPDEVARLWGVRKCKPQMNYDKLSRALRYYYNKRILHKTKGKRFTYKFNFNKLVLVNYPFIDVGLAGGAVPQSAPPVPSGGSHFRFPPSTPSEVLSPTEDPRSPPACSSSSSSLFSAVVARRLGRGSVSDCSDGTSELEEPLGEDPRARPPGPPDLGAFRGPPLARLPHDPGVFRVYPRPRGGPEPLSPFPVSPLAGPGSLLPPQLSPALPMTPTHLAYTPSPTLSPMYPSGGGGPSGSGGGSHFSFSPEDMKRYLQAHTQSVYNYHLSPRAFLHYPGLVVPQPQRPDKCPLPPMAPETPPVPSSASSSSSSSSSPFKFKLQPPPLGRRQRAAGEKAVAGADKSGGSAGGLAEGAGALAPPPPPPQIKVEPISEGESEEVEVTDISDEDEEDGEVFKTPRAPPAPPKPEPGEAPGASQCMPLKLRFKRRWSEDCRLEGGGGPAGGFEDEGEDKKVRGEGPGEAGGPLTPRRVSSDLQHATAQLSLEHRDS
# Method in brief: as §1
# ETS2 = target: T9, ETS2 (Homo sapiens, UniProt P15036 1-469)
# T9 sequence: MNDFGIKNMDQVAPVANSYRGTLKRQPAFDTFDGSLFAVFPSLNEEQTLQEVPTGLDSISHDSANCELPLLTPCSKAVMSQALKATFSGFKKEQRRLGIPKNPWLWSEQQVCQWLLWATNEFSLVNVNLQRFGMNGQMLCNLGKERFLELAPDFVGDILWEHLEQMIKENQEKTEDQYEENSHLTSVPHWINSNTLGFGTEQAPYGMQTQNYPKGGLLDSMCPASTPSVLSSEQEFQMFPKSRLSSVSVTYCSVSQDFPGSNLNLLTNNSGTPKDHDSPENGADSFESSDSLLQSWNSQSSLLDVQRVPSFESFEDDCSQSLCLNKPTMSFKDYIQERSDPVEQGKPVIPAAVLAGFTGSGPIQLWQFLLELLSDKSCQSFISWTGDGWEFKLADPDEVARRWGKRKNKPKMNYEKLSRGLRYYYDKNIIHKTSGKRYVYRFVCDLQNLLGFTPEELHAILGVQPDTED
# Method in brief: as §1
# ELK1 = target: T10, ELK1 (Homo sapiens, UniProt P19419 1-428)
# T10 sequence: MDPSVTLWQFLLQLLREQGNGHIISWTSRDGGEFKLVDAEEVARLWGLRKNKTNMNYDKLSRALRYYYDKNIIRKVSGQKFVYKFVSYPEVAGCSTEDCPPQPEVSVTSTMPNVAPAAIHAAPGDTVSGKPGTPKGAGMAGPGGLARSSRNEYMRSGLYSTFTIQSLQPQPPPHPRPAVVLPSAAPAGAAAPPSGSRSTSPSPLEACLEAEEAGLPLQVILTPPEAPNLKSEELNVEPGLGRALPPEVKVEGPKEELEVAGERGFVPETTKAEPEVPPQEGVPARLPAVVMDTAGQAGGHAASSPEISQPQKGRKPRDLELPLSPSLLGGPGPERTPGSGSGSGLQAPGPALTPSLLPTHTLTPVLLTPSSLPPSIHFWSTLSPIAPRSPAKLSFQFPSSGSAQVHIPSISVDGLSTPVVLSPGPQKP
# Method in brief: as §1
# ELK4 = target: T11, ELK4 (Homo sapiens, UniProt P28324-2 1-405)
# T11 sequence: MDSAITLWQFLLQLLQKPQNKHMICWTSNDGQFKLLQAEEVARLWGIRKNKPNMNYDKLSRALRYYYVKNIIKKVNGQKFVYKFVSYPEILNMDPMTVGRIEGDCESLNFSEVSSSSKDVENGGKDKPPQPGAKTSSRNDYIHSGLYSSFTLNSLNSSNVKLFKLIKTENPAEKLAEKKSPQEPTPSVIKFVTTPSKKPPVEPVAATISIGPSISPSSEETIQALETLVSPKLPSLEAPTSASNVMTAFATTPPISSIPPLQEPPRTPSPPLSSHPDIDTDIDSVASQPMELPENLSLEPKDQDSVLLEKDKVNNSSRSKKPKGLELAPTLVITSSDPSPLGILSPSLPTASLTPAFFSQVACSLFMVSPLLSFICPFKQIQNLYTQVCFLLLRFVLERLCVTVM
# Method in brief: as §1
sequence,measurement,setting,value
TGCGGT,binding signal,FLI1,"1.09 fold enrichment (6-mer frequency, TF over GST control)"
same,binding signal,EHF,"1.07 fold enrichment (6-mer frequency, TF over GST control)"
same,binding signal,SPIB,"1.02 fold enrichment (6-mer frequency, TF over GST control)"
same,binding signal,ETV2,"1.08 fold enrichment (6-mer frequency, TF over GST control)"
same,binding signal,ETV7,"1 fold enrichment (6-mer frequency, TF over GST control)"
same,binding signal,ETV3,"1.01 fold enrichment (6-mer frequency, TF over GST control)"
same,binding signal,ETV6,"1.03 fold enrichment (6-mer frequency, TF over GST control)"
ACAAAG,binding signal,FLI1,"1.04 fold enrichment (6-mer frequency, TF over GST control)"
same,binding signal,GABPA,"1.03 fold enrichment (6-mer frequency, TF over GST control)"
same,binding signal,ELF1,"1.02 fold enrichment (6-mer frequency, TF over GST control)"
same,binding signal,ELK3,"1.04 fold enrichment (6-mer frequency, TF over GST control)"
same,binding signal,ERF,"1.01 fold enrichment (6-mer frequency, TF over GST control)"
same,binding signal,ETS2,"1.01 fold enrichment (6-mer frequency, TF over GST control)"
same,binding signal,ETV7,"1.01 fold enrichment (6-mer frequency, TF over GST control)"
CATCAG,binding signal,FLI1,"1 fold enrichment (6-mer frequency, TF over GST control)"
same,binding signal,ELK1,"1.04 fold enrichment (6-mer frequency, TF over GST control)"
same,binding signal,EHF,"1.03 fold enrichment (6-mer frequency, TF over GST control)"
same,binding signal,ELK3,"1.06 fold enrichment (6-mer frequency, TF over GST control)"
same,binding signal,ELK4,"1.06 fold enrichment (6-mer frequency, TF over GST control)"
same,binding signal,ETS2,"1 fold enrichment (6-mer frequency, TF over GST control)"
